# Activity calls are given as the source filed them. The calls were made as follows: active = hit-call score of the fitted dose curve at least 0.9, where 1 is the maximum; inactive = score below 0.9.
# Key:
# [1] = CCTE_Padilla_ZF_Score.Blood_pooling: CCTE's 144 Hour Post-fertilization zebrafish Assay Score for Blood Pooling, Padilla Lab (AID 2284415)
# Procedure, shortened: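 Blood pooling was scored at 6 dpf under a stereo microscope by two blinded assessors, fitted upward against DMSO. Single embryos were dosed at 6–8 hpf in 10% Hanks', kept sealed at 26C (14:10 h cycle) and rinsed at 5 dpf.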
# [2] = CCTE_Padilla_ZF_Score.Any: CCTE's 144 Hour Post-fertilization zebrafish Assay Score for Any Mortality or Malformation, Padilla Lab (AID 2284416)
# Procedure, shortened: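 Wild-type zebrafish embryos with chorions, one per well in 10% Hanks' from 6–8 hpf, dosed in sealed plates at 26 C, 14:10 h light:dark; rinsed at 5 dpf; blinded scoring at 6 dpf for death or malformation, versus DMSO.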
Compound,outcome [1],outcome [2],AC50 [2]
O=C(O)CCC(F)(C(F)(F)F)C(F)(F)F,inactive,inactive,–
O=C(O)C(F)(F)C(F)(F)C(F)(F)C(F)(F)C(F)(F)C(F)(F)C(F)(F)C(F)(F)C(F)(F)C(F)(F)F,inactive,–,3.35 µM (active)
O=C(O)C(F)(F)C(F)(F)C(F)(F)C(F)(F)C(F)(F)C(F)(F)F,inactive,–,98.9 µM (active)
